Bioassay records from PubChem.
RGS4-Gao reg: modulates binding of RGS4 to human Galphao. P09471. Multiplexed bead flow cytometry; actives lie on both sides. binding response (% of control), % at 10 µM. 0.33% of 220,000 active; in the data active = binding response below about 49% or above about 150%; inactive = in between;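 note: fluorescent Galphao activated with aluminum fluoride binding bead-coupled RGS4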
RGS7-Gao reg: human RGS7-Galphao interaction regulation; P09471; Multiplexed bead flow cytometry, RGS7-Galphao binding; actives lie on both sides; binding response (% of control), % at 10 µM; 0.35% of 220,000 active; AID 1439; in the data active = binding response below about 49% or above about 150%; inconclusive = no clear call, values can overlap the other calls; inactive = in between;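 note: fluorescent Galphao held in activated GDP-AlF4 state binding bead-coupled RGS7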
Avidin bead fluor: compound fluoresces at 488/530 nm on avidin beads. compound fluorescence 488/530 nm, flow cytometry; hits give high values. fluorescence (KMESF) at 10 µM. 0.38% of 220,000 active; in the data active = fluorescence above about 47
RGS8-Gao reg: modulates binding of RGS8 to human Galphao; P09471; multiplexed bead flow cytometry; actives lie on both sides; response (percent of control binding), % at 10 µM; 0.34% of 220,000 active; AID 1423; in the data active = response below about 60% or above about 140%; inactive = in between;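 note: Galphao activated as the GDP aluminium fluoride complex binding bead-coupled RGS8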
GSH bead fluor: GSH bead compound fluorescence profile; GSH beads flow cytometry, compound fluorescence 488/530 nm; hits give high values; 0.25% of 190,000 active; fluorescence (KMESF) at 10 µM; AID 1776; in the data active = fluorescence above about 89;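 note: glutathione beads carrying GST-tagged Bcl family fusion proteins plus one bare bead set; values are compound well signal with DMSO vehicle wells as background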
RGS16-Gao HTS: RGS16-Galphao interaction regulator (human). 0.38% of 220,000 active. O15492+P09471. binding response (% of control), % at 10 µM. AID 1441. bead-based flow cytometry RGS16-Galphao binding, fluorescence; actives lie on both sides;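 note: Galphao activated by GDP with aluminum fluoride before binding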
Target sequence (O15492 whole entry, looked up): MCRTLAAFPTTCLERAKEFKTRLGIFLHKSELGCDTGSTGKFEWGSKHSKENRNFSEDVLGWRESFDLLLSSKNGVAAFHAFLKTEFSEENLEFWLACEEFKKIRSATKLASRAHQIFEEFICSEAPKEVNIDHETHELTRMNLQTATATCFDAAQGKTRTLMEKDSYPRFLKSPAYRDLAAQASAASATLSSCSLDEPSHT
Target sequence (P09471 whole entry, looked up): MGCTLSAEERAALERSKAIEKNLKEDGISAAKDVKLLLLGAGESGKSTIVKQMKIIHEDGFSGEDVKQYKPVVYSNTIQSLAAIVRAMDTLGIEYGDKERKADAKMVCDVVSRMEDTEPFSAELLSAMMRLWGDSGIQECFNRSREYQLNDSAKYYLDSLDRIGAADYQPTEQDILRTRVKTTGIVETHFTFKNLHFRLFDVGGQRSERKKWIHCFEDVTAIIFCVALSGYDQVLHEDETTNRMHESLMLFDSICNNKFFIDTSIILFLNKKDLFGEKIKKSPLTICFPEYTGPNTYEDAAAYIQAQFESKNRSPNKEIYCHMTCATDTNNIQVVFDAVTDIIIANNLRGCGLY
RGS4-Gao HTS: regulators of human RGS4-Galphao interaction | shares compounds with RGS16-Gao HTS | multiplexed bead flow cytometry, RGS–Galpha-o binding | RGS4–Galpha-o binding response, % at 10 µM | 99% of 1,600 active | AID 1504;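 note: fluorescently labeled Galpha-o bound to GDP with aluminium fluoride binding biotinylated RGS beads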
Avidin counter: counter-screen: compounds disrupting biotin binding to avidin beads; shares compounds with RGS16-Gao HTS; streptavidin beads, fluorescein-biotin binding, flow cytometry; inhibition, % at 10 µM; 1,700 tested, under 10 active; AID 1783;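 active = inhibition above 50%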;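 note: median green fluorescence of gated singlet beads compared with DMSO control wells; 0% = DMSO wells and 100% = complete loss of bead fluorescence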
RGS8-Gao confirm: RGS8-Galphao interaction regulation, single point confirmation; shares compounds with RGS16-Gao HTS; bead-based flow cytometry RGS8-Galphao binding, fluorescence; actives lie on both sides; binding response (% of control), % at 10 µM; 3% of 1,700 active; in the data active = binding response below about 72% or above about 130%; inactive = in between;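 note: Galphao activated as GDP AlF4 complex before binding bead RGS8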
RGS7-Gao single: RGS7-Galphao interaction regulation, single point confirmation. shares compounds with RGS16-Gao HTS. bead-based flow cytometry RGS7-Galphao binding; actives lie on both sides. response (percent of control binding), % at 10 µM. 7.8% of 1,700 active. AID 1837; in the data active = response below about 75% or above about 130%; inactive = in between;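 note: fluorescent Galphao activated with GDP and aluminum fluoride binding bead-coupled RGS7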
RGS16-Gao single: RGS16-Galphao interaction regulation, single point confirmation; AID 1838; bead-based flow cytometry, RGS16-Galphao binding; actives lie on both sides; response (% of control binding), % at 10 µM; 4% of 1,700 active; shares compounds with RGS16-Gao HTS; in the data active = response below about 74% or above about 130%; inactive = in between;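 note: Galphao activated as the GDP aluminium fluoride complex binding bead-coupled RGS16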
RGS4-Gao confirm: confirmation of regulators of human RGS4-Galphao interaction; binding response (% of control), % at 10 µM; 4% of 1,700 active; shares compounds with RGS16-Gao HTS; AID 1840; RGS4-Galphao binding, multiplexed bead flow cytometry; actives lie on both sides; in the data active = binding response below about 74% or above about 130%; inactive = in between
RGS19-Gao conf: confirmation of regulators of human RGS19-Galphao interaction. shares compounds with RGS16-Gao HTS. bead-based flow cytometry RGS19-Galphao binding; actives lie on both sides. response (percent of control binding), % at 10 µM. 5% of 1,700 active; in the data active = response below about 50% or above about 160%; inactive = in between;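 note: 100% = no compound control and 0% = blank background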
Target sequence (P09471 whole entry, looked up): as above
Target sequence (P49795 whole entry, looked up): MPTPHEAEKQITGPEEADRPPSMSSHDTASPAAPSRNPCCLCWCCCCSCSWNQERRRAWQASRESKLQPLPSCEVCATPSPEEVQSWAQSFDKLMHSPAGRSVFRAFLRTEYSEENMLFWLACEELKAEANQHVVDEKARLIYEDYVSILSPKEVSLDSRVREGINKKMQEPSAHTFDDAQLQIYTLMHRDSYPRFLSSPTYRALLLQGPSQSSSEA
An asterisk follows results filed as active; i = inactive; ? = inconclusive; · = not tested or not shown; [ ] = another dose, or the depositor's remark. Hits are enriched below; roughly 1.2% of the tested compounds scored in any of these assays. Unless noted, the rule behind the calls is not given here.

SMILES | RGS4-Gao reg | RGS7-Gao reg | Avidin bead fluor | RGS8-Gao reg | GSH bead fluor | RGS16-Gao HTS | RGS4-Gao HTS | Avidin counter | RGS8-Gao confirm | RGS7-Gao single | RGS16-Gao single | RGS4-Gao confirm | RGS19-Gao conf
Cc1ccc(S(=O)(=O)CCC(=O)OCc2ccccc2F)cc1 | 102.8 | ? | 9 | 100.1 | 18 | 104.3 | · | · | · | · | · | · | ·
CC(=O)Nc1nonc1-c1nc2ccccc2n1CCC#N | 96.6 | 96.7 | 9 | 105.7 | 25 | 109.1 | · | · | · | · | · | · | ·
O=C(/C=C/c1cc([N+](=O)[O-])ccc1OC(F)F)Nc1cccc(OC(F)F)c1 | 105.3 | 103.4 | 10 | 102.3 | 12 | 104.1 | · | · | · | · | · | · | ·
O=C(CCCn1c(=O)[nH]c2cc(Cl)ccc2c1=O)NCCC1=CCCCC1 | 106.0 | 107.0 | 10 | 112.5 | 27 | 126.8 | · | · | · | · | · | · | ·
COc1ccc(NC2c3ccccc3C(=O)N2c2ccccn2)cc1 (stereo unspecified) | 100.1 | ? | 8 | 99.3 | · | 98.3 | · | · | · | · | · | · | ·
CCN(CC)S(=O)(=O)c1cccc(NC(=O)COC(=O)c2cc(=O)c3ccccc3o2)c1 | 103.4 | 97.1 | 8 | 106.5 | 9 | 102.3 | · | · | · | · | · | · | ·
CCN1CCCC1CNCc1cccc(OC)c1OCc1ccc(F)cc1 (stereo unspecified) | 90.6 | 95.5 | 2 | 77.2 | 10 | 19.9* | 90.6* | 1.0 | 104.3 | 99.5 | 103.7 | 103.8 | 100.1
NC(=O)c1c(NC(=O)CN2C(=O)CCC2=O)sc2c1CCCCC2 | 105.1 | 106.3 | 8 | 104.8 | 28 | 113.4 | · | · | · | · | · | · | ·
O=C(O)c1cc(N2N=C(C(F)(F)F)/C(=C/C=C/c3ccco3)C2=O)ccc1Cl | 98.1 | 93.8 | 10 | 95.1 | 11 | 103.3 | · | · | · | · | · | · | ·
O=C(N/N=C/c1ccc(Br)cc1)c1ccccc1-n1cccc1 | 99.2 | 103.3 | 8 | 101.0 | 18 | 102.1 | · | · | · | · | · | · | ·
COc1ccccc1NC(=O)CN1CCN(CC(=O)Nc2ccc3c(c2)OCO3)CC1 | 119.0 | 112.3 | 4 | 142.1*[activator] | 57 | 347.8 | 119.0* | · | · | · | · | · | ·
Cc1nnc(SCC(=O)Nc2cc(C(C)(C)C)nn2-c2ccccc2)s1 | 100.7 | 104.0 | 11 | 102.6 | 6 | 111.6 | · | · | · | · | · | · | ·
Cn1ccnc1SCC(=O)n1c2c(c3ccccc31)CCCC2 | 59.9 | 59.9 | 1 | 54.9* | 9 | 16.4 | 59.9* | 0.1 | 99.9 | 93.6 | 100.8 | 96.1 | 96.9
O=C(c1ccco1)N(CCC(c1ccccc1)c1ccco1)Cc1ccco1 (stereo unspecified) | 22.8* | 14.0* | -2 | 12.0* | 20 | 2.3* | · | 2.1 | 105.0 | 90.6 | 99.5 | 92.8 | 84.8
CC(=O)Nc1ccc(NC(=O)c2ccco2)cc1 | 83.5 | 84.7 | 8 | 69.0 | 15 | -100.5* | 83.5* | -1.3 | 102.4 | 96.8 | 101.7 | 101.2 | 93.8
CC(C(=O)NC(C)(C)C)N(Cc1cccs1)C(=O)CCN1CCc2ccccc21 (stereo unspecified) | 99.3 | 102.2 | 6 | 99.5 | 21 | 98.4 | · | · | · | · | · | · | ·
CCN(C(=O)c1cc2cccc(OC)c2oc1=O)C1CCCCC1 | 186.6*[activator] | 187.5*[activator] | 112* | 84.8 | 18 | 223.2*[activator] | · | 3.1 | 99.2 | 101.3 | 96.2 | 99.4 | 100.2
Nc1ccc2oc(-c3ccccc3Cl)cc(=O)c2c1O | 184.2*[activator] | 166.6*[activator] | 89* | 106.5 | 18 | 110.2 | · | 0.5 | 101.8 | 110.6 | 103.7 | 107.3 | 94.5
CCOC(=O)c1[nH]ncc1CN1CCCC(C(=O)c2ccc(C(C)(C)C)cc2)C1 (stereo unspecified) | 113.9 | 112.1 | 12 | 140.1*[activator] | 12 | 223.1 | 113.9* | -3.0 | 105.1 | 107.7 | 104.7 | 105.4 | 84.0
COC(=O)CCC(=O)NNC(=O)CCCOc1ccc(Cl)cc1Cl | 99.8 | 102.1 | 13 | 104.6 | 10 | 101.5 | · | · | · | · | · | · | ·
Cc1ccc(C(=O)Nc2ccc(S(=O)(=O)N3CCOCC3)cc2)cc1 | 150.8*[activator] | 365.2*[activator] | 227* | 93.9 | 22 | 104.4 | · | -0.3 | 100.2 | 100.8 | 105.8 | 104.6 | 109.8
Cc1cccc(C(=O)n2cnnc2N)c1 | 101.2 | 100.5 | 9 | 98.1 | 14 | 97.1 | · | · | · | · | · | · | ·
O=C(c1cccc(S(=O)(=O)N2CCc3ccccc3C2)c1)N1CCN(c2ccc(O)cc2)CC1 | 103.2 | 102.1 | 14 | 101.1 | 10 | 105.1 | · | · | · | · | · | · | ·
CCCCCCc1cc2cc(-c3nnc(-c4ccccc4O)o3)c(=O)oc2cc1O | 111.0 | 109.4 | 26 | 100.0 | 26 | 110.9 | · | · | · | · | · | · | ·
O=C1c2ccccc2C(=O)N1CCN1CCOCC1 | 92.2 | 258.5*[activator] | 233* | 99.5 | 20 | 119.8 | 92.2* | · | · | · | · | · | ·
SMILES | RGS4-Gao reg | RGS7-Gao reg | Avidin bead fluor | RGS8-Gao reg | GSH bead fluor | RGS16-Gao HTS | RGS4-Gao HTS | Avidin counter | RGS8-Gao confirm | RGS7-Gao single | RGS16-Gao single | RGS4-Gao confirm | RGS19-Gao conf
Cc1ccc(C2=NN3C(=O)c4ccccc4C3C2)cc1 (stereo unspecified) | 26.2* | ? | 1 | 63.6 | · | 39.5 | · | -1.8 | 101.9 | 98.2 | 102.0 | 101.1 | 112.6
CCC(=O)N1CCc2cc(Br)cc(S(=O)(=O)NCc3ccco3)c21 | 102.0 | 98.1 | 10 | 101.0 | 23 | 104.3 | · | · | · | · | · | · | ·
Cc1c(C(=O)NCc2ccc3c(c2)OCO3)oc2ccccc12 | 92.5 | 88.5 | 4 | 69.8 | 59 | 22.2* | 92.5* | -0.6 | 106.5 | 104.7 | 111.0 | 103.8 | 118.2
COCCNc1ccc([N+](=O)[O-])cc1C(=O)Nc1cccc(C)n1 | 97.9 | ? | 8 | 101.3 | 20 | 101.7 | · | · | · | · | · | · | ·
O=[N+]([O-])c1ccc(OCC2CC(c3ccccc3)=NO2)cc1 (stereo unspecified) | 91.7 | ? | 8 | 100.6 | · | 93.8 | · | · | · | · | · | · | ·
CC1CN(C(NC(=O)c2ccccc2)C(Cl)(Cl)Cl)CC(C)O1 (stereo unspecified) | 150.1*[activator] | 142.0 | 4 | 120.1 | 11 | 103.5 | · | -1.1 | 104.6 | 107.2 | 106.0 | 105.4 | 96.2
COc1ccc(S(=O)(=O)N2CCN(C(=O)COc3ccc4c(C)cc(=O)oc4c3)CC2)cc1 | 105.4 | 100.8 | 10 | 103.4 | 11 | 100.3 | · | · | · | · | · | · | ·
